# Screening results (PubChem)
# HT1080 IDH1KD tx – kills HT-1080 cells with IDH1 knockdown; 2% of 360,000 active; Potency, µM (highest dose often 46.1 µM), for inactives: at the top dose activity, negative = toxicity, hits mostly cytotoxic; HT-1080 IDH1 knockdown viability, ATP luminescence, 48 h;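 further: potency means the concentration at half of the fitted maximal effect; 0% = DMSO wells and -100% = cell-free medium wells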
#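 HT-1080-IDH1KD cells (IDH1 knocked down), 750/well in RPMI with 5% FBS, treated with compound 48 h at 37 degrees C. Viability by CellTiter-Glo luminescence, normalised to DMSO and no-cell wells; concentration-response curves classed.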
# IL-1B inflam inh – inflammasome signaling inhibition, IL-1 beta readout | THP-1 LPS/ATP IL-1B secretion, AlphaLISA, 16 h; stronger effect = lower value | activity change, % at 57.5 µM | 4.7% of 360,000 active | AID 743279; in the data active means activity change below about -50%; inconclusive means mostly about -30% to -49%
#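 Secreted IL-1B measured by AlphaLISA bead assay after 16 h compound exposure of THP-1 cells; compounds (final up to 57.5 uM) added 1 h before LPS (250 ng/mL) and ATP (1.25 mM) stimulation; lower signal means less secretion.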
# TDP1 cell noCPT – qHTS for Inhibitors of human tyrosyl-DNA phosphodiesterase 1 (TDP1): qHTS in cells in absence of CPT. DT40 Tdp1-/- hTDP1 cells, no CPT, ATP luminescence, 48 h. Potency, µM (titrated, usually from 46.2 µM), without a hit: top-dose activity change, negative = growth inhibition, actives largely listed as inhibitors. 15% of 420,000 active; further: potency means the concentration at half of the fitted maximal effect; nearly all actives have a fitted effect of over 55% in size
#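 Growth of hTDP1-complemented DT40 Tdp1-knockout cells is measured by ATP luminescence after at least 48 hr compound exposure at 37 °C, with DMSO substituting for the 20 nM CPT used in the parallel screen.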
# TDP1 cell CPT – growth inhibition of DT40 Tdp1-/-;hTDP1 cells with camptothecin (screen for TDP1 inhibitors); 12% of 420,000 active; AID 686979; Potency, µM (top dose mostly 46.2 µM), for the others: top-dose activity change, negative = growth inhibition, actives largely listed as inhibitors; chicken DT40 Tdp1-/-;hTDP1 cells + 20 nM CPT, ATP luminescence, 48 h; further: potency means the concentration at half of the fitted maximal effect; nearly all actives have a fitted effect of over 55% in size
#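 Cell growth measured by CellTiter-Glo luminescence after a minimum 48 h, 37 C compound exposure with 20 nM CPT in Tdp1-knockout DT40 cells stably expressing hTDP1, seeded 400/well; qHTS titration format.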
# HT1080-NT tox – kills 2HG-producing HT-1080-NT fibrosarcoma cells. 1.6% of 360,000 active. Potency, µM (doses to about 46.1 µM), without a hit: top-dose activity, negative = less viability, usual class: cytotoxic. HT-1080-NT fibrosarcoma viability, CellTiter-Glo ATP luminescence, 48 h;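 further: NT is the 2HG producing partner of a matched IDH1 knockdown line; potency means the concentration at half of the fitted maximal effect; 0% = DMSO-treated cells and -100% = media-only wells without cells; nearly all actives have a fitted effect of over 55% in size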
#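 HT-1080-NT fibrosarcoma cells (2HG-overproducing), 750 cells/well in RPMI with 5% FBS, dosed after 2 h and incubated 48 h at 37C. CellTiter-Glo luminescence normalized to DMSO and no-cell wells; concentration-response curves fitted and classed.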
# Active calls of the source: *; ? = inconclusive; nt = no result given; [ ] = another dose, or the depositor's remark. Compounds with a hit are over-represented: about 19% of the library has one in this group of screens. Unless noted, the call rests on the fitted dose curve; in most records, active means well fitted curve in the direction sought with a large enough effect; inconclusive means small, poorly fitted or top-dose-only effect, or another doubt; inactive means no such curve, though single readings can be large; an effect the other way counts as inactive or inconclusive. Unless noted, on the % scale 0 is the no-effect control and ±100 the full control effect.
SMILES,HT1080 IDH1KD tx,IL-1B inflam inh,TDP1 cell noCPT,TDP1 cell CPT,HT1080-NT tox
CN(C)C1=NC[C@H](Cc2ccccc2)N1CCC1CCCC1,-14%,-4,?,21µM*,-14%
Cc1ccc(-n2c(C)c(C)c3c(NCCN(C)C)ncnc32)cc1,-8%,?,-21%,?,-9%
CC1=NN(C(N)=S)C(=O)C1N=Nc1cccc(C(=O)O)c1 (stereo not given),11%,24,17%,28%,14%
Cc1nc2scc(C)n2c(=O)c1S(=O)(=O)N1CCN(c2ccccc2F)CC1,-3%,89,-25%,?,9%
CCN1C=C(Cc2ccc(F)cc2)C2=C(C1)C(c1ccc(F)cc1)C(C#N)=C(N)O2 (stereo not given),-1%[9.24 µM],-103*,16µM*,?,?
Cc1nn(-c2ccccc2)c(N2CCCC2)c1/C=N/O,5%,0,?,?,-3%[9.24 µM]
Cc1ccc2ccccc2c1C(O)c1ncc(-c2ccc(Cl)cc2)[nH]1 (stereo not given),?,13,8.2µM*,?,?
Cc1ccc([C@H]2C[C@@H](O)[C@H](n3cc(-c4ccc(F)cc4)nn3)CN2C(=O)c2cccs2)cc1,?,-19,15µM*,?,?
CCc1cccc2c(C(=O)C(NCCOC)c3ccccc3)c[nH]c12 (stereo not given),-9%,-23,12µM*,?,?
O=C(CN1CCN(c2ccccc2O)CC1)Nc1ccc2c(c1)OCCCO2,15%,-50*,13%,-3%,2%[9.24 µM]
O=C(NC1CC1)c1ccc(-c2ccc3nccn3c2)cc1,-4%,-18,-23%,?,11%
COc1ccc(CC(=O)NCCCSc2ccccc2)cc1OC,-2%,38,-3%,-23%,0%
O=C(Nc1ccccc1Cl)C1CCCN(c2ncnc3c2nc2n3CCCCC2)C1 (stereo not given),-10%,-63*,15µM*,?,-23%
COc1ccc(C(=O)NCc2nnc(SCC(=O)Nc3ccccc3OC)n2C)cc1,21%,62,-14%,-13%,0%
COc1cc(Cn2c3ccc(NC(=O)CCc4ccccc4)cc3c(=O)n2C)ccc1F,?,40,2.9µM*,6.5µM*,?
CCC(=O)N1CCN(c2ccc(NC(=O)COc3ccc(CC)cc3)cc2)CC1,3%,-9,21µM*,-19%,-18%
CCN(Cc1ccncc1)C(=O)CC1C(=O)NCCN1Cc1ccc(F)c(F)c1 (stereo not given),-2%,0,-12%,?,-2%
COc1ccc(CCNC(=O)C2CCN(S(=O)(=O)c3ccc(NC(C)=O)cc3)CC2)cc1OC,19%,2,3%,-4%,2%
COc1ccccc1C(OC(=O)c1cccs1)C(=O)NCC1CCCO1 (stereo not given),-8%,6,-16%,-8%,1%
Cc1cccc(NC(=O)CCc2ccccc2)c1C,20%,-22,-2%,17%,-2%
CN(C)/C=N/c1nc2nccc(-c3ccccn3)n2n1,13%,-5,-6%,4%,23%
O=C(CSc1cccc[n+]1[O-])Nc1cc(S(=O)(=O)N2CCOCC2)ccc1N1CCOCC1,24%,6,-12%,-1%,21%
C[C@@H]1CCCCO[C@H](CN(C)C(=O)Nc2cccc3ccccc23)[C@@H](C)CN([C@H](C)CO)C(=O)c2cc(NC(=O)c3ccccc3)ccc2O1,1%,-25,3.7µM*,4.6µM*,-2%
COC(=O)c1c(NC(=O)c2ccc(S(=O)(=O)N3CCCCC3)cc2)sc2c1CCN(C)C2,nt,nt,4.6µM*,4.6µM*,nt
Cc1cnc(NC(=O)CSc2nnc(Cc3ccccc3)o2)s1,4.5µM*,-2,?,?,4.5µM*
COc1ccc(/C=N/NC(=O)c2c(C)n(C)c3ccc(OC)cc23)c(OC)c1,7%,7,?,-26%,22%
N#Cc1ccccc1OCC(=O)Nc1cc(S(=O)(=O)N2CCCCC2)ccc1N1CCOCC1,-7%,1,?,?,-2%
